Rows were chosen to be rich in hits. Some 11% of all compounds tested hit in one or more screens of this group.
Sm TGR inh – inhibitors of Schistosoma mansoni thioredoxin glutathione reductase; Q962Y6; purified TGR, DTNB reduction, TNB absorbance 405 nm; Potency, µM (series often up to 114 µM), for the others: top-dose activity change, negative = inhibition, hits mostly inhibitors; hit rate 3% among 360,000; AID 485364; note: % is set by controls: 0 for no effect and ±100 for the full control effect; nearly all actives have a fitted effect of over 60% in size
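First, TGR (20 nM dispensed) and NADPH were mixed with compound. Second, a 15 min room-temperature incubation followed. Third, further NADPH and then DTNB were added to start the reaction. Finally, TNB absorbance was monitored kinetically.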
Pf growth 96h – inhibits malaria parasite growth, 96 h; Potency, µM (highest dose often 28.7 µM), inactives show at the top dose activity change, negative = inhibition, most hits filed as inhibitors; hit rate 6.9% among 320,000; P. falciparum luciferase reporter growth, 96 h; AID 504834; note: % is set by controls: 0 for no effect and ±100 for the full control effect
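96 h incubation, 37 C, 5% CO2, of luciferase-reporter P. falciparum-infected RBCs (2% hematocrit, 0.05% parasitemia final) with test compounds; endpoint luminescence.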
Pf growth 48h – P. falciparum growth inhibition at 48 hours (one generation); P. falciparum luciferase growth in erythrocytes, 48 h; Potency, µM (doses to about 28.7 µM), without a hit: at the highest dose activity change, negative = inhibition, usual class: inhibitors; hit rate 5.9% among 310,000; AID 504832; note: % is set by controls: 0 for no effect and ±100 for the full control effect
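Here the parasites carry a stable luciferase gene and grow inside erythrocytes in Albumax-based RPMI medium with compound for one erythrocytic cycle. Activity is scored as loss of luminescent signal.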
NS1 function inh – blocks influenza NS1 protein function. Potency, µM (doses to about 46.1 µM), inactives show at the highest dose activity, positive = more growth. hit rate 0.4% among 270,000. AID 2326; calls by dose curve; note: actives are rising curves; nearly all actives have a fitted effect of over 50% in size
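Read-out: OD600 growth recovery of NS1-expressing budding yeast. Cells grown overnight at 30C in -URA glucose medium, washed, resuspended and diluted 1:100 in 2% galactose assay medium, pH 6.0. Same strain lacking NS1 served as positive control.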
AMA1 RON2 block – inhibitors of Plasmodium falciparum AMA1-RON2 interaction; hit rate 0.2% among 360,000; Potency, µM (series often up to 58.2 µM), without a hit: at the highest dose activity change, negative = inhibition, hits mostly inhibitors; AlphaScreen AMA1-biotinylated RON2 peptide binding;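 note: 0% = vehicle wells and -100% = peptide control; nearly all actives have a fitted effect of over 45% in size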
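AMA1 (3D7) with his tag at 25 nM final met compounds first, then biotinylated RON2 peptide at 25 nM; detection used donor plus acceptor beads, 10 µg/mL apiece, read by AlphaScreen after 30 min at room temperature.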
* hit, by the source's call; ? = inconclusive; / = no result given; [ ] = another dose, or the depositor's remark. Unless noted, calls come from the whole dose curve; as a rule, active = well fitted curve in the direction sought with a large enough effect; inconclusive = small, poorly fitted or top-dose-only effect, or another doubt; inactive = no such curve, though single readings can be large; an effect the other way counts as inactive or inconclusive. Potency is the fitted concentration of half-maximal effect.

SMILES	Sm TGR inh	Pf growth 96h	Pf growth 48h	NS1 function inh	AMA1 RON2 block
O=C(c1ccc(CS(=O)c2ccccc2Cl)o1)N1CCOCC1 (stereo unspecified)	32µM*	-4%	1%	6%	-4%
CC(C)NS(=O)(=O)c1ccc(NC(=O)C(C)Oc2ccc(C(=O)c3ccccc3)cc2)cc1 (stereo unspecified)	7%	2.3µM*	?	?	-9%
CCOc1ccccc1NC(=O)CCCNC(=O)Cn1cnc2sc(C)c(C)c2c1=O	-3%	4%	10%	-6%	-19%
CCc1nnc(NS(=O)(=O)c2ccc(NC(=O)c3cc(Cl)ccc3Cl)cc2)s1	/	482%	?	11%	-16%
COc1ccc(C(=O)Nc2ccc(C)cn2)cc1S(=O)(=O)N1CCCc2ccccc21	-1%	?	12µM*	/	0%
COc1ccc(-c2cc(C)no2)cc1S(=O)(=O)Nc1cccc(CN2CCCC2)c1	-7%	-10%	15µM*	10%	14%
COc1ccc(-n2c(Cc3cccn3C)nnc2SCC(=O)Nc2ccc(C)cc2C)cc1	?	6%	?	-31%	-4%
CCOc1ccc(CCNC(=O)CN2C(=O)NC3(CCCCCC3)C2=O)cc1OCC	-2%	?	13µM*	/	-8%
COc1ccc(NC(=O)CN(C)C(=O)c2cc(-c3ccco3)nc3ccccc23)cc1	5µM*	?	?	/	-24%
CN(CC(=O)Nc1ccccc1Cl)C(=O)c1ccc(-c2cccc(C(F)(F)F)c2)o1	?	0.41µM*	2.1µM*	/	-10%
O=C(N=NC(=O)c1ccc2c(O)n(CC3CCCO3)c(O)c2c1)c1cccnc1 (stereo unspecified)	4%	13%	?	7%	1%
CC1CCOC(c2coc3ccccc3c2=O)O1 (stereo unspecified)	-7%	182%	162%	3%	-5%
Oc1c(Br)cc(C2N=C(c3ccccc3)NO2)cc1Br (stereo unspecified)	50µM*	71%	-4%	-114%	0%
CCSc1c(C(=O)NC)ccc2c1C(=O)c1ccccc1C2=O	1%	15µM*	-9%	-32%	-5%
COc1ccc2nccnc2c1[N+](=O)[O-]	-4%	31%	40%	6%	-3%
CS(=O)(=O)N1N=C(c2ccccc2)CC1c1ccc2c(c1)OCO2 (stereo unspecified)	-9%	6%	86%	9%	-9%
Cc1cc(OCCOCCN2CCCC2)ccc1C(C)C	-9%	10µM*	?	0%	-7%
Nc1cccc(Nc2ccccc2)c1	40µM*	?	23%	11%	-5%
COc1cccc(/C=C/c2nc(C#N)c(NCCN(C)C)o2)c1	-2%	/	/	/	/
C[C@@H]1CN([C@H](C)CO)C(=O)c2cc(Br)cnc2O[C@H]1CN(C)C(=O)Nc1ccc2c(c1)OCO2	/	/	/	/	17%
CCOc1ccc(-c2cc3nc(C4CCN(C(=O)OC(C)(C)C)CC4)c(C(=O)O)cn3n2)cc1	-11%	?	0.47µM*	26%	4%
CCOC(=O)c1ccc(NC(=O)c2cccc3c(=O)c4c([nH]c23)CCCC4)cc1	0%	/	/	/	/
CC(c1nnnn1C(C)(C)C)N(Cc1cccnc1)Cc1ccccc1Cl (stereo unspecified)	4%	/	13µM*	2%	-5%
COC(=O)c1cc2ccc(OC)cc2c2cc(OC)c(OC)cc12	/	/	/	/	28%
O=C1/C(=C/c2ccccn2)SC(=S)N1NS(=O)(=O)c1ccccc1	45µM*	20%	-9%	/	3%
SMILES	Sm TGR inh	Pf growth 96h	Pf growth 48h	NS1 function inh	AMA1 RON2 block
Cc1ccc(C(=O)COC(=O)CCc2nc3ccccc3[nH]c2=O)cc1C	-1%	2.6µM*	11%	1%	-8%
COc1ccc(S(=O)(=O)NC(C(=O)NCCc2ccccn2)C(C)C)cc1 (stereo unspecified)	8%	-2%	1%	5%	-8%
O=C(CSc1n[nH]c(-c2cccnc2)n1)Nc1ccccc1	9%	?	-21%	-2%	-1%
CCCCOc1cccc(OCCCC)c1C(=O)Nc1cc(C)on1	3%	25%	2.1µM*	-17%	0%
CCCOc1c(Br)cc(C2C3=C(CCCC3=O)N(C)C3=C2C(=O)CCC3)cc1OC	4%	-18%	9.3µM*	5%	3%
CC(Oc1ccc(Cl)cc1Cl)C(=O)Nc1ncccn1 (stereo unspecified)	2%	?	/	-58%	-14%
Cc1cc(C(=O)N/N=C/c2cc(Br)c(Br)o2)n[nH]1	10µM*	-4%	12%	-22%	37%
Cc1ccc(NC(=O)CSc2ncnc3ccccc23)cc1S(=O)(=O)N1CCOCC1	13%	?	12µM*	2%	-7%
CCc1cc(C(=O)OC)c(NC(=O)CN2CCN(C(=O)c3ccco3)CC2)s1	-16%	?	1.7µM*	5%	6%
COc1cc(/C=C/C(=O)c2ccc([N+](=O)[O-])o2)ccc1O	3.2µM*	?	13µM*	/	22%
O=C1CC[C@@H](CN(Cc2ccccn2)Cc2nc(Cc3ccccc3)no2)N1	-21%	17µM*	5%	-4%	73%
Cc1nc(N)ncc1CCC1OCCO1	/	/	/	/	-3%
CCOC(=O)C1CCN(CCCSc2ccc(C)cc2)CC1	/	/	/	/	-4%
COc1ccc(C)cc1NCC(=O)Nc1ccc(C(C)(C)C)cc1	-8%	9.3µM*	?	-2%	?
COc1ccccc1Oc1ccc(NC(=O)Cc2ccccc2)cc1	/	/	/	/	6%
COc1ccc(N=C2SC(CC(=O)Nc3ccccc3)C(=O)N2CC2CCCO2)cc1 (stereo unspecified)	-22%	?	12µM*	-49%	-6%
CC1CCCCC1NC(=O)CCCCCn1c(=S)[nH]c2ccccc2c1=O (stereo unspecified)	-8%	?	?	/	91%
COC(=O)c1ccccc1NC(=O)CCn1c(=O)oc2ccccc21	0%	89%	7%	-3%	-4%
CCc1nnc(NC(=O)Cc2ccc(S(=O)(=O)N3CCCCC3)cc2)s1	-17%	12µM*	12µM*	/	0%
COc1cccc(CNC(=O)CN2C(=O)CCSc3ccc(S(=O)(=O)N4CCCC4)cc32)c1	-11%	15%	?	9%	4%
FC(F)Oc1ccc(-c2c[n+]3c(n2-c2ccccc2)CCCCC3)cc1	-1%	?	?	5%	10%
COc1ccc(Nc2nc3c(C)cccc3cc2C#N)cc1	-4%	34%	?	-2%	1%
CCc1nn(C(CC)C(=O)NCCCc2ccccc2)c(=O)c2cc3occc3n12 (stereo unspecified)	3%	-13%	49%	-15%	0%
O=C(O)COc1ccc(NC(=O)c2cccs2)cc1	/	/	/	/	-2%
CCOc1cccc(C(=O)Nc2cc(-c3nn4c(C)nnc4s3)ccc2C)c1	0%	-81%	13%	-33%	-1%
SMILES	Sm TGR inh	Pf growth 96h	Pf growth 48h	NS1 function inh	AMA1 RON2 block
O=C1CN(C(=O)COc2cccc(F)c2)c2ccccc2N1	-12%	?	-2%	10%	/
C=CCN1CCc2cc(O)c(O)cc2C(c2ccccc2)C1 (stereo unspecified)	?	?	12µM*	-1%	-7%
Cc1cc(C(=O)N2CCc3c([nH]c4ccccc34)C2c2c(F)cccc2Cl)no1 (stereo unspecified)	9%	-5%	5.9µM*	2%	-8%
Cc1ccc(/C(O)=C2/C(=O)C(=O)N(CCN3CCOCC3)C2c2ccccn2)cc1 (stereo unspecified)	25µM*	73%	31%	?	27%
Cc1ccc(OCC(=O)NCCNC(=O)c2ccco2)cc1C	-6%	-4%	39%	2%	-5%
CCc1ccc(NC(=O)c2ccc(F)c(S(=O)(=O)N3CCC4(CC3)OCCO4)c2)cc1	-2%	/	/	/	/
COc1ccccc1NC(=O)C1CCN(c2ncnc3c2nc2n3CCCCC2)CC1	-1%	10µM*	?	1%	-6%

Screening data as filed in PubChem.
